The record followed here is PubChem BioAssay (NCATS).

Assay [1] in a line: Primary qHTS for inhibitors of SARS-S pseudo-typed particle cell entry (AID 1479145). Note: series mostly up to about 57 µM; nearly all actives have a fitted effect of over 45% in size. Particulars: outcome: dose series up to 57.1 µM unless noted.
The nature of assay [2]: Primary qHTS for Vero E6 cytotoxicity: counterscreen for inhibitors of SARS-S pseudo-typed particle cell entry (AID 1479150). The settings on record: outcome: dose series up to 57.1 µM unless noted. A general note: In qHTS, concentration-response curves come from the screen itself.
A short description of assay [3]: Primary qHTS for Huh7 cytotoxicity: counterscreen for inhibitors of MERS-S pseudotyped particle cell entry (AID 1479147). Note: potency is the fitted concentration of half-maximal effect. Particulars: outcome: dose series up to 57.1 µM unless noted.
Assay [4] is described as follows: Primary qHTS for inhibitors of MERS-S pseudo-typed particle cell entry (AID 1479149). Note: nearly all actives have a fitted effect of over 60% in size. Note: potency is the fitted concentration of half-maximal effect. Particulars: outcome: dose series up to 57.1 µM unless noted.
Assay [5] can be described thus: Confirmatory qHTS to identify inhibitors of SARS-CoV-2 cell entry (AID 1645844). Note: potency is the fitted concentration of half-maximal effect; nearly all actives have a fitted effect of over 45% in size. In outline: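 Luminescence from a luciferase reporter, read 48 hr after pseudotyped-particle addition, gives entry signal, normalised to spike-bearing PP wells and bald PP lacking fusion protein wells. Cells are Expi293F stably expressing human ACE2, compound-pretreated 1 hr.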
The nature of assay [6]: Cytotoxicity counterscreen for inhibitors of SARS-CoV-2 cell entry (AID 1645845). Note: nearly all actives have a fitted effect of over 50% in size. Note: potency is the fitted concentration of half-maximal effect. Particulars: outcome: dose series up to 57.1 µM unless noted. The method, boiled down: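 48 h compound treatment (after 1 h preincubation), HEK293-ACE2 cells, 37 C/5% CO2; ATP luminescence endpoint; normalized to cell wells and media blanks.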
The nature of assay [7]: VSVG counterscreen qHTS to identify inhibitors of SARS-CoV-2 cell entry (AID 1645847). Note: potency is the fitted concentration of half-maximal effect; nearly all actives have a fitted effect of over 65% in size. The method, boiled down: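 Luminescence read after 48 h infection at 37 C with VSV-G-pseudotyped MLV particles, following 1 h compound exposure of Expi293F cells stably expressing human ACE2; scaled between bald particle and VSV-G particle wells.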

Inconclusive results are not listed. Calls of active or inactive are those of the source. Calls come from the whole dose curve.

Take `CC1(S(=O)(=O)O)CC(=O)c2ccccc2C1=O` (stereo not given): the Potency result in assay [1] and in assay [2] was “inactive” each time.
For `CC[C@]12C=CCN3CC[C@@]4(c5cc([C@@]6(C(=O)OC)CC7C[C@@H](C(C)(F)F)CN(Cc8c6[nH]c6ccccc86)C7)c(OC)cc5N(C)[C@H]4[C@@](O)(C(=O)OC)[C@@H]1OC(C)=O)[C@@H]32` (stereo not given in full), in assay [3], the Potency result is “inactive”.
`NC(=O)C1(N2CCCCC2)CCN(CCCN2c3ccccc3CCc3ccccc32)CC1`: the Potency is 28.2 µM (active) in assay [3] and 8.91 µM (active) in assay [4]. Also, the Potency entry in assay [2] was “inactive”.
Turning to `CO[C@H]1C[C@H](O[C@@H]2[C@H](C)O[C@H](O[C@@H]3/C(C)=C/C[C@@H]4C[C@@H](C[C@]5(C=C[C@H](C)[C@@H](C6CCCCC6)O5)O4)OC(=O)[C@@H]4C=C(C)C(O)[C@H]5OC/C(=C\C=C\[C@@H]3C)[C@]54O)C[C@@H]2OC)O[C@@H](C)[C@@H]1O` (stereo not given in full), the Potency entry in assay [3], in assay [4], in assay [2] and in assay [6] was “inactive” in each case. Besides, the values for the Potency in assay [5] and in assay [7] were 2.71 µM (active) and 1.36 µM (active), respectively.
Take `CCCCCCC(=O)O[C@H]1CC[C@H]2[C@@H]3CCc4cc(O)ccc4[C@H]3CC[C@]12C`: the Potency result in assay [3], in assay [4], in assay [2] and in assay [6] was “inactive” each time.
For the compound `CN1CCN(C2=Nc3ccccc3Cc3ccccc32)CC1`, the Potency entry in assay [3], in assay [4], in assay [2] and in assay [6] was “inactive” each time.
Take `NC(N)=NCC1COC2(CCCCC2)O1` (stereo not given): the Potency result in assay [3], in assay [4], in assay [2] and in assay [6] was “inactive” each time.
With `CNc1ncc(-c2ccc3c(=O)c(C(=O)O)cn(C4CC4)c3c2C)cc1C`, the Potency entry in assay [3], in assay [4], in assay [2] and in assay [6] was “inactive” each time.
With `COC(=O)[C@@H](N)CS`, the Potency result in assay [3], in assay [4], in assay [2] and in assay [6] was “inactive” throughout.
In the case of `CN(C)CCC(O)(c1ccccc1)c1ccccc1Cl` (stereo not given), the Potency entry in assay [3], in assay [4], in assay [2] and in assay [6] was “inactive” throughout.
`CN1N=C2CCN(C(=O)[C@H](COCc3ccccc3)NC(=O)C(C)(C)N)C[C@]2(Cc2ccccc2)C1=O`: the Potency result in assay [3], in assay [4], in assay [2] and in assay [6] was “inactive” in each case.
Regarding `O=C(O)c1cc2ccccc2c(Cc2c(O)c(C(=O)O)cc3ccccc23)c1O`, the Potency entry in assay [3], in assay [4], in assay [2] and in assay [6] was “inactive” each time.
With `CCCCCCCCCCCCOC(=O)CS(=O)(=O)O`, the Potency result in assay [3], in assay [4], in assay [2] and in assay [6] was “inactive” each time.
On to `OC(c1ccccc1)(c1ccccc1)C12CC[N+](CCOCc3ccccc3)(CC1)CC2`, for which the Potency result in assay [3], in assay [4], in assay [2] and in assay [6] was “inactive” in each case.
As for `N=C(N)c1ccc(/C=C/c2ccc(C(=N)N)cc2O)cc1`, the Potency result in assay [3], in assay [4], in assay [2] and in assay [6] was “inactive” throughout.
For the compound `CC(C)N=c1cc2n(-c3ccc(Cl)cc3)c3ccccc3nc-2cc1Nc1ccc(Cl)cc1`, the Potency result in assay [3], in assay [4], in assay [2] and in assay [6] was “inactive” throughout.
Take `CC[C@H]1OC(=O)C[C@@H](O)[C@H](C)[C@@H](O[C@@H]2O[C@H](C)[C@@H](O)[C@H](N(C)C)[C@H]2O)[C@@H](CCN2C[C@H](C)C[C@H](C)C2)C[C@@H](C)C(=O)/C=C/C(C)=C/[C@@H]1CO[C@@H]1O[C@H](C)[C@@H](O)[C@@H](OC)[C@H]1OC`: the Potency entry in assay [3], in assay [4], in assay [2] and in assay [6] was “inactive” each time.
Take `CNCc1cc(-c2ccccc2F)n(S(=O)(=O)c2cccnc2)c1`: the Potency entry in assay [3], in assay [4], in assay [2] and in assay [6] was “inactive” in each case.
As to `CCOc1ccc(N=C(C)Nc2ccc(OCC)cc2)cc1`, the Potency entry in assay [3], in assay [4], in assay [2] and in assay [6] was “inactive” in each case.
For `CC1CC(OC(=O)C(O)c2ccccc2)CC(C)(C)C1` (stereo not given), the Potency result in assay [3], in assay [4], in assay [2] and in assay [6] was “inactive” each time.
As to `CCC(c1ccccc1)c1c(O)c2ccccc2oc1=O` (stereo not given), the Potency entry in assay [3], in assay [4], in assay [2] and in assay [6] was “inactive” in each case.
As to `CC(C)(C)NC(=O)N[C@H](C(=O)N1C[C@H]2[C@@H]([C@H]1C(=O)NC(CC1CCC1)C(=O)C(N)=O)C2(C)C)C(C)(C)C` (stereo not given in full), the Potency result in assay [3], in assay [4], in assay [2] and in assay [6] was “inactive” each time.
In the case of `CCCCC(O)c1ccccc1` (stereo not given), the Potency result in assay [3], in assay [4], in assay [2] and in assay [6] was “inactive” throughout.
With `Cc1cc(C2=NOC(c3cc(Cl)cc(Cl)c3)(C(F)(F)F)C2)ccc1C(=O)NCC(=O)NCC(F)(F)F` (stereo not given), the Potency entry in assay [3], in assay [4], in assay [2] and in assay [6] was “inactive” each time.
With `O=P(O)(O)OC(CO)CO`, the Potency entry in assay [3], in assay [4], in assay [2] and in assay [6] was “inactive” each time.
On to `CCC(C)C(C(=O)OCC[N+](C)(CC)CC)c1ccccc1` (stereo not given), for which the Potency entry in assay [3], in assay [4], in assay [2] and in assay [6] was “inactive” throughout.
With `CCCCCCCCCCCCCCCCCC(=O)NCCCC[C@H](NC(=O)CC[C@@H](NC(=O)[C@H](C)NC(=O)[C@@H](C)O[C@H]1[C@H](O)[C@@H](CO)OC(O)[C@@H]1NC(C)=O)C(N)=O)C(=O)O` (stereo not given in full), the Potency entry in assay [3], in assay [4], in assay [2] and in assay [6] was “inactive” each time.
Turning to `CCC(=O)O[C@@H](OP(=O)(CCCCc1ccccc1)CC(=O)N1C[C@H](C2CCCCC2)C[C@H]1C(=O)O)C(C)C` (stereo not given in full), the outcome was “inactive [at 11.4 µM]” in assay [3], “inactive [at 11.4 µM]” in assay [4], “inactive [at 11.4 µM]” in assay [2] and “inactive [at 11.3 µM]” in assay [6].
On to `O=C(c1ccc(F)c(F)c1Nc1ccc(I)cc1F)N1CC(O)([C@@H]2CCCCN2)C1`, for which the Potency result in assay [3], in assay [4] and in assay [2] was “inactive” throughout. Moreover, the Potency in assay [6] is 31.6 µM (active).
Regarding `C[N+](C)(C)CC(O)CC(=O)O` (stereo not given), the Potency result in assay [3], in assay [4], in assay [2] and in assay [6] was “inactive” throughout.
For the compound `CC1CCCCN1CCCOC(=O)c1ccccc1` (stereo not given), the Potency result in assay [3], in assay [4], in assay [2] and in assay [6] was “inactive” each time.
